Assay results published in PubChem BioAssay (NCI).
About 83,000 compounds went through this panel and 20% of them were active in at least one assay; those are over-represented in the sample as a whole.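 Method: cells in 96-well plates; compound added at one concentration; 48 h incubation; percent growth measured; values under 10 scored active.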 Unmarked numbers belong to inactive results. Calls of active or inactive are those of the source.

System: MDA-MB-468 breast
Assay: NCI-60 one-dose screen, 48 h (100 = growth as untreated, 0 = no growth, -100 = all killed)
Details: 10 µM unless noted

SMILES	growth
COc1ccc(OC)c(Nc2nnc(-c3ccc(O)c(OC)c3)o2)c1	71.7%
COc1cc(/C=C2\CN(C)C/C(=C\c3cc(CN4CCCCC4)c(O)c(OC)c3)C2=O)cc(CN2CCCCC2)c1O	13%
Fc1ccc(Nc2nc3nonc3nc2Nc2ccc(I)cc2)cc1	-14.7% (active)
Cc1ccc(S(=O)(=O)Nc2c(Br)cc(Br)cc2C(N)=O)cc1	102%
CCCCCCCCCCCC1=NC(C)(C)CN1C(C)(C)CO	-16% (active)
CN(C)Cc1cc(C(C)(C)CC(C)(C)C)ccc1O	100%
CN1CCN(c2ccc(NC(=O)c3nc4ccc5[nH]ncc5c4c4c3CCCC4)cc2C(F)(F)F)CC1	44%
O=[N+]([O-])c1cccc(/C=C/c2ccc3ccccc3n2)c1	71.2%
O=C(/C=C(/C=C/c1coc2ccccc12)OB(F)F)/C=C/c1coc2ccccc12	112%
O=C(/C=C(O)/C=C/c1ccc(SC(F)(F)F)cc1)/C=C/c1ccc(SC(F)(F)F)cc1	100%
COC(=O)c1cccc(NC2=C(Cl)C(=O)C(C)=C(C)C2=O)c1	-62% (active)
CCC(C)(C)C(=O)O[C@H]1C[C@@H](C)C=C2C=C[C@H](C)[C@H](CC[C@@H]3C[C@@H](O)CC(=O)O3)[C@H]21	52.6%
COc1cc2nc3cc([N+](=O)[O-])ccc3c(Cl)c2cc1OC	10.7%
Nc1ccc(-c2cccs2)cc1NC(=O)c1ccc(CCCC(=O)Nc2ccc(C3CC3N)cc2)cc1 (stereo not given)	69.6%
Cc1csc(-c2nnc(Nc3ccc(Oc4ncccc4-c4ccnc(N)n4)cc3)c3ccccc23)c1	41.6%
Clc1cc(Cl)c(Cl)nn1	102%
CCCCn1cnc2c(SCc3ccc([N+](=O)[O-])cc3)nc(N)nc21	80.8%
Cc1c(NCC(=O)Nc2nc3ccccc3[nH]2)c(=O)n(-c2ccccc2)n1C	106%
COc1ccc(/C=C/C(=O)C(=O)/C=C/c2ccc(OC)c(OC)c2)cc1OC	20.1%
Oc1ccc(-c2nnc(SCc3ccc(O)c4ncccc34)o2)cc1	10.8%

SMILES	growth
O=C1/C(=C/c2ccc(Cl)c(Cl)c2)CN(C(=O)CCN2CCC(=NO)CC2)C/C1=C\c1ccc(Cl)c(Cl)c1	-72.3% (active)
O=S(=O)(Nc1cccc2ccccc12)c1ccc(-c2cnc(C3CC3)o2)cc1	0.881% (active)
CC(C)(C)c1nn(-c2ccccc2)c2c1CC1(CN2Cc2ccc3c(c2)OCO3)C(=O)c2ccccc2C1=O	111%
COc1cc2nccc(Oc3ccc(NC(=O)C4(C(=O)Nc5ccc(F)cc5)CC4)cc3)c2cc1OC(=O)c1ccc(N)cc1	59.3%
CCOC(=O)c1c(NCC(=O)Nc2cccc(Cl)c2)sc2c1CCCC2	73%
Cc1ccc(/C=C2\C(=O)N(C)c3ccc(S(=O)(=O)Nc4ccc(C(C)(C)C)cc4)cc32)s1	41.8%
CN1CCN(c2ccc(NC(=O)Nc3ccc4c(ccn4-c4cccc(C(N)=O)n4)c3)cc2C(F)(F)F)CC1	42.8%
ClC1=C(Cl)C(Cl)=C(Cl)C1=Cc1ccccc1	-80.7% (active)
Cn1cc(-c2noc(-c3cn(C)c4ncc(Br)cc34)n2)c2cc(Cl)ccc21	82.3%
C#Cc1cccc(NC(=O)C2CCCCN2C(=O)CCl)c1 (stereo not given)	-60.1% [8.25 µM] (active)
COc1cc(-c2nc(SCC(C)C)nc(Nc3cccc4ccccc34)c2C#N)cc(OC)c1OC	116%
CC(C)(C)[Si](C)(C)O[C@H]1C(=O)C=CN2CC=C[C@@H]12	99.4% [100 µM]
C=CC[n+]1c(/C=C2\Sc3ccccc3N2C)sc(-c2ccccc2)c1-c1ccccc1	1.16% (active)
CN1CCN(c2ccc(Nc3ncc(C(N)=O)c(NCCCNC(=O)C4CCC4)n3)cc2)CC1	6.58% (active)
COc1ccc(/C=C(\C#N)c2cc(OC)c(OC)c(OC)c2)cc1	-10.8% (active)
CN(c1ccc(Cl)cc1)S(=O)(=O)c1ccc(-c2cnc(C3CC3)o2)cc1	22.7%
COc1ccc2c(c1)C(C)Cc1c(Cl)nc(C)nc1N2C (stereo not given)	25.8%
N#Cc1ccc2nc[nH]c2c1	87.6%
O=C(CSc1nc2sc3c(c2c(=O)n1-c1ccc(Cl)cc1)CCCC3)NNC(=O)Nc1ccc(Cl)c(C(F)(F)F)c1	-42.4% (active)
CCOCC(O)(c1ccc(Cl)cc1)c1ccc(Cl)cc1	102%
